Most compounds without a hit are left out; they make up all but 4.1% or so of the library.
DAX1 inh-1: DAX1 (NR0B1) inhibition, primary screen; HEK293T StAR-luciferase reporter, SF-1/DAX-1 repression relief; inhibition, % at 6.8 µM; actives 1.1% (n = 370,000);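 active = inhibition above the mean over all tested compounds plus 3 SD, cut at about 3.6% in these data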;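 also: 0% = DAX-1 cells with DMSO and 100% = cells lacking DAX-1 with DMSO; higher inhibition means more luminescence from relief of DAX-1 repression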
hgDAF12 agonist: hgDAF-12 agonism, primary luciferase screen | AID 687014 | HEK293 GAL4-hgDAF12 UAS-luciferase reporter, agonist luminescence; normalized to butyrate control | actives 1.8% (n = 370,000) | activation, % at 6.8 µM;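 active = activation above a cutoff set at the mean of all screened compounds plus 3 SD, cut at about 10% in these data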;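 also: 0% = DMSO wells and 100% = sodium butyrate wells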
DAX1 inh-2: inhibits human nuclear receptor DAX1. HEK293 Gal4-DAX1 luciferase reporter, luminescence. inhibition, % at 6.75 µM. actives 0.99% (n = 340,000). AID 504766;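 active = inhibition above the mean over all tested compounds plus 3 SD, cut at about 4.2% in these data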;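 also: 0% = DAX1-transfected cells with DMSO and 100% = empty-vector control cells with DMSO; inhibition shows as a rise in luminescence from relieved DAX1 repression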
Target sequence (P51843 207-470 limits assumed): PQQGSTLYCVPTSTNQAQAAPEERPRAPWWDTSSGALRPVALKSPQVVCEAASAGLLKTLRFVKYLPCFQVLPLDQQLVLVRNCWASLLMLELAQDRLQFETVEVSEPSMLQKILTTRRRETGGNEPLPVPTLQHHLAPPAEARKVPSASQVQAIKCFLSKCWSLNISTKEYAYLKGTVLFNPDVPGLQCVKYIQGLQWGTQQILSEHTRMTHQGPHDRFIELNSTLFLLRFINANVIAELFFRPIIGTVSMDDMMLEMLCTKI
ssDAF12 agonist: S. stercoralis DAF-12 activation, primary screen | HEK293 ssDAF-12/GRIP1 lit1-tk-luc reporter, luminescence; % of 3 µM dafachronic acid response | activation, % at 6.8 µM | actives 1% (n = 370,000);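 active = activation above the mean over all tested compounds plus 3 SD, cut at about 0.9% in these data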;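 also: 0% = DMSO-only wells and 100% = 3 µM delta7-dafachronic acid wells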
hcDAF12 agonist: activators of H. contortus DAF-12 nuclear receptor; actives 1.4% (n = 370,000); activation, % at 6.8 µM; HEK293 hcDAF-12 lit1-tk-luc reporter, luminescence; 0% DMSO, 100% Δ7-dafachronic acid; AID 652067;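 active = activation above the mean of all tested compounds plus 3 SD, cut at about 5.5% in these data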;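 also: 100% = response to 3 µM Δ7-dafachronic acid high control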
LXR ag: activates human LXR-beta, counter-screen for hcDAF-12 agonists. shares compounds with hcDAF12 agonist. HEK293 Gal4-LXR tk-luc reporter, luminescence, 24 h; normalized: DMSO 0%, positive control 100%. 3,400 tested, under 10 active. activation, % at 6.8 µM. AID 743027;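 active = mean percent activation of the reporter above a cutoff set as the average over tested compounds plus their standard deviation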
Target sequence (P55055 whole entry, looked up, the tested form may be a part): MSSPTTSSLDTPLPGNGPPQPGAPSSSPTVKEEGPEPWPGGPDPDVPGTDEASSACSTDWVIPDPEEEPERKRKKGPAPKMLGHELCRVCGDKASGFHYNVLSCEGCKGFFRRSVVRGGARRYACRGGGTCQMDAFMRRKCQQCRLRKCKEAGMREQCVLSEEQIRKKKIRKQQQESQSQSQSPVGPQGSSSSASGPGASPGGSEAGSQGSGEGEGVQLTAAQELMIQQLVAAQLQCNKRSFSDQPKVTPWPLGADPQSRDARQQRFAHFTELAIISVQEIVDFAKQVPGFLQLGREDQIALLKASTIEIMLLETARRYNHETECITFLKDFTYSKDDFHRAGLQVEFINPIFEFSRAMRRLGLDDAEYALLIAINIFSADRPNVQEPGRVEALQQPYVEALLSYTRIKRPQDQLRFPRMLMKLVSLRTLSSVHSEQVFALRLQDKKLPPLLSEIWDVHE
hcDAF12 ag: confirmation of H. contortus DAF-12 agonists; HEK293 hcDAF-12 lit1-tk-luc reporter, luminescence; % of Δ7-dafachronic acid response; AID 743032; activation, % at 6.8 µM; actives 61% (n = 3,400); shares compounds with hcDAF12 agonist;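 active = mean activation across triplicate tests above the threshold derived from the earlier primary screen, cut at about 5.5% in these data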;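 also: 0% = DMSO only wells and 100% = 3 µM Δ7-dafachronic acid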
hgDAF12 ag: hgDAF-12 agonism, confirmation assay | shares compounds with hgDAF12 agonist | HEK293 GAL4-hgDAF12 luciferase reporter, agonist mode; percent of butyrate response | activation, % at 6.8 µM | actives 80% (n = 3,300);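 active = mean activation over triplicate wells above the hit cutoff derived from the earlier primary screen, cut at about 11% in these data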;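 also: 0% = DMSO low control and 100% = 2 mM sodium butyrate high control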
LXRb DAF12 ctr: activates human LXR-beta, counter-screen for DAF-12 agonists; shares compounds with hgDAF12 agonist; 3,300 tested, under 10 active; activation, % at 6.8 µM; HEK293 Gal4-LXR luciferase reporter, 24 h;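 active = mean activation of the triplicate above a set limit carried over from the primary screen, none filed active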
* = called active by the depositor; . = no result shown.

SMILES | DAX1 inh-1 | hgDAF12 agonist | DAX1 inh-2 | ssDAF12 agonist | hcDAF12 agonist | LXR ag | hcDAF12 ag | others
O=C(CCCc1ccccc1)NC12CC3CC(CC(C3)C1)C2 | 2 | 17* | 3 | 1.2* | 8.4* | 1 | 6.9* | hgDAF12 ag=15*;LXRb DAF12 ctr=1
Cc1cccc(-n2ncc3c(N4CCOCC4)ncnc32)c1 | 3 | 2 | -3 | -1 | 0 | . | .
Cc1csc(SCC(=O)Nc2nccs2)n1 | 1 | 1 | 1 | 0 | 1 | . | .
Cc1ccc2cc(N)ccc2n1 | 1 | -3 | 0 | -1 | 1 | . | .
O=c1[nH]c2ccccc2nc1/C=C(\O)c1cccs1 | 2 | 10* | 2 | 0 | 7.8* | 1 | 13*
C=CCNC(=O)NCC1CCN(Cc2ccc(OC)cc2)CC1 | -1 | -1 | . | -2 | 3 | . | .
CCN(CC)C(=S)SCC(=O)c1c(C)[nH]c2ccccc12 | 0 | 1 | 0 | -1 | 1 | . | .
COc1cccc(C(=O)N(C)C(C)c2nc3ccccc3s2)c1 (centres undefined) | 0 | -2 | 0 | -1 | -1 | . | .
C[C@H]1[C@@H](NC(=O)c2cccc(C(F)(F)F)c2)CC[C@@]23CCCN2C(=O)CCC[C@@H]13 | . | -3 | . | -1 | -1 | . | .
O=S(=O)(Nc1ccc(C(O)(C(F)(F)F)C(F)(F)F)cc1)c1cccs1 | . | -2 | . | -1 | 1 | . | .
Cc1ccc(-c2cc(-c3ccccc3C)[nH]n2)c(O)c1 | 3 | 14* | 2 | 1 | 6.8* | 1 | 5 | hgDAF12 ag=17*;LXRb DAF12 ctr=1
COC(=O)C1CN(Cc2ccc(OC)cc2)CCS(=O)(=O)N1Cc1ccc(F)cc1 (centres undefined) | 0 | -1 | . | -2 | 0 | . | .
CN(C)C=Nc1ccc2nc3c(cc2c1)[nH]c1ccccc13 | 2 | 17* | 1 | 1.9* | 18* | 1 | 13* | hgDAF12 ag=19*;LXRb DAF12 ctr=1
CN(/N=C/c1ccncc1)c1cnc2ccccc2n1 | 4.4* | 19* | 1 | 1.5* | 6.6* | 1 | 10* | hgDAF12 ag=12*;LXRb DAF12 ctr=1
O=C(N[C@@H]1CCCc2c1cnn2-c1ccc(F)cc1F)c1ccccn1 | . | -2 | . | -2 | -4 | . | .
Cn1c(=O)c(C(=O)Nc2ccccn2)c(O)c2ccccc21 | 3.9* | 17* | 4 | 3.0* | 14* | 2 | 18* | hgDAF12 ag=24*;LXRb DAF12 ctr=1
Cc1csc(NC(=O)c2ccc3nc[nH]c3c2)n1 | 2 | 20* | 1 | 0 | 9.8* | 1 | 5 | hgDAF12 ag=20*;LXRb DAF12 ctr=1
CC(C)(C)c1ccc(C#C[C@@H]2C=C[C@H]3OC(=O)CC/C=C/CCC(=O)OC[C@H]3O2)cc1 | 1 | -1 | . | -1 | 1 | . | .
CN1CCSc2ccc(C(=O)Nc3cc(F)ccc3F)cc21 | 4.3* | 20* | 9.5* | 1.1* | 7.2* | 2 | 4 | hgDAF12 ag=18*;LXRb DAF12 ctr=1
CC(=O)C1=C(C)N(Cc2ccc(Cl)cc2)C(=S)NC1c1cccc(Br)c1 (centres undefined) | -1 | -3 | . | -1 | 1 | . | .
C/C(=C/c1c[n+](Cc2ccc3c(c2)OCO3)c(N)[nH]1)Cn1[nH]c(=O)n(-c2ccccc2)c1=O | -1 | 0 | . | -1 | 2 | . | .
COc1ccc(-c2nnn3c2Cn2c4ccccc4c(=O)n2[C@@H](C(C)C)C3)cc1 | -2 | -3 | . | 0 | -3 | . | .
Clc1ccc(-c2cn3cc(Cl)ccc3n2)cc1 | 3 | 14* | 0 | 3.2* | 20* | 2 | 18* | hgDAF12 ag=22*;LXRb DAF12 ctr=1
Cc1noc(C(=O)Nc2cccnc2Cl)c1Cl | 0 | -1 | 1 | 0 | 0 | . | .
Brc1cccc(-c2n[nH]c(-c3ccccc3)n2)c1 | 3 | 14* | 2 | 1.8* | 12* | 1 | 9.6* | hgDAF12 ag=21*;LXRb DAF12 ctr=1
SMILES | DAX1 inh-1 | hgDAF12 agonist | DAX1 inh-2 | ssDAF12 agonist | hcDAF12 agonist | LXR ag | hcDAF12 ag | others
Cc1ccc(OCc2cc(C(=O)N3CCN(C4CCCC4)CC3)no2)cc1C | 0 | 4 | 2 | -1 | -1 | . | .
Cc1ccc(COc2ccc(/C=N/O)cc2)cc1 | 2 | 17* | 5.5* | 1.4* | 7.8* | 1 | 7.0* | hgDAF12 ag=17*;LXRb DAF12 ctr=1
C[C@@H]1CN([C@@H](C)CO)C(=O)CCCn2nncc2CO[C@H]1CN(C)CC1CC1 | 0 | 0 | . | 0 | 0 | . | .
O=C(N/N=C/c1c[nH]c2ccccc12)c1cc(-c2ccc(-c3ccccc3)cc2)n[nH]1 | 1 | 15* | 1 | 1 | 7.8* | 0 | 4 | hgDAF12 ag=0;LXRb DAF12 ctr=0
CCCc1c(Cc2cccc(F)c2)ncn1CCc1ccccc1OC | -1 | 2 | . | -1 | -2 | . | .
O=C1c2ccccc2-c2nc3ccccc3cc21 | 2 | 15* | 4 | 1.0* | 7.9* | 1 | 9.9* | hgDAF12 ag=17*;LXRb DAF12 ctr=1
Clc1ccc(-c2nsc(N3CCOCC3)n2)c(Cl)c1 | 2 | 16* | 1 | 1 | 8.6* | 1 | 3 | hgDAF12 ag=16*;LXRb DAF12 ctr=1
CN(C)c1ccc(/C=C/c2nnnn2-c2ccccc2)cc1 | 3 | 17* | 4 | 0 | 11* | 1 | 6.1* | hgDAF12 ag=22*;LXRb DAF12 ctr=1
C[C@H]1[C@@H]2C[C@@]3(O[C@H](c4ccccn4)N=C3C[C@@H]1c1ccccc1)N(Cc1ccncc1)C2=O | 0 | 0 | . | -1 | 0 | . | .
COCc1[nH]nc2c1C(c1ccc(F)cc1)N(c1ccc(OC)cc1)C2=O (centres undefined) | 0 | -1 | . | -1 | -1 | . | .
CCOC(=O)c1sc(NC(=O)c2ccc(C)o2)nc1C | 4 | 11* | 1 | 0 | 8.8* | 1 | 8.6*
Cc1ccc(-c2nnc(-c3ccccc3Br)o2)cc1 | 3 | 20* | 4 | 1.8* | 15* | 1 | 10* | hgDAF12 ag=20*;LXRb DAF12 ctr=1
Cc1cc(-c2csc(Nc3ccccn3)n2)ccc1F | 2 | 17* | 4 | 1.7* | 15* | 2 | 12* | hgDAF12 ag=19*;LXRb DAF12 ctr=1
Nc1ccc(-c2nc3ccc(N)cc3s2)cc1 | 1 | 19* | -1 | 1.1* | 7.5* | 1 | 8.3* | hgDAF12 ag=16*;LXRb DAF12 ctr=1
Fc1ccc(-c2csc(Nc3ccccn3)n2)c(F)c1 | 2 | 14* | 3 | 3.4* | 15* | 2 | 16* | hgDAF12 ag=20*;LXRb DAF12 ctr=1
CCC(=O)Nc1ccc2oc(-c3cccc(C)c3)nc2c1 | 4.2* | 15* | -3 | 1 | 6.9* | 2 | 7.9* | hgDAF12 ag=16*;LXRb DAF12 ctr=1
COc1cccc(C(=O)O/N=C(\N)c2ccc(C)cc2)c1 | 2 | 16* | 4.5* | 0 | 9.7* | 1 | 7.2* | hgDAF12 ag=20*;LXRb DAF12 ctr=1
